# A selection: hits, their analogues and other compounds. The true share with any hit is near 2.1%.
# PME-1 Maybridge: Maybridge compound blocking human PME-1; actives 0.5% (n = 16,000); AID 2291; recombinant PME-1, FP-Rh probe fluorescence polarization; Q9Y570; inhibition, % at 9 µM; in the data active = inhibition above about 30%
# NOTCH agonist: activates NOTCH signaling in reporter cells; NOTCH signaling luciferase reporter cells, luminescence; activation, % at 2.5 µM; actives 0.4% (n = 15,000); in the data active = activation above about 2.2%
# luminol inh ctr: counter-screen for Nox1 inhibitors: inhibitors of luminol chemiluminescence; AID 1823; actives 0.4% (n = 16,000); HRP/luminol/H2O2 chemiluminescence counterscreen; inhibition, % at 6.7 µM; also: reference of the scale not given here
# Nox1 inh: blocks human NADPH oxidase 1 activity | inhibition, % at 6.7 µM | HT29 cells, luminol chemiluminescence ROS | actives 0.81% (n = 16,000)
# Target sequence (Q9Y5S8 whole entry, looked up): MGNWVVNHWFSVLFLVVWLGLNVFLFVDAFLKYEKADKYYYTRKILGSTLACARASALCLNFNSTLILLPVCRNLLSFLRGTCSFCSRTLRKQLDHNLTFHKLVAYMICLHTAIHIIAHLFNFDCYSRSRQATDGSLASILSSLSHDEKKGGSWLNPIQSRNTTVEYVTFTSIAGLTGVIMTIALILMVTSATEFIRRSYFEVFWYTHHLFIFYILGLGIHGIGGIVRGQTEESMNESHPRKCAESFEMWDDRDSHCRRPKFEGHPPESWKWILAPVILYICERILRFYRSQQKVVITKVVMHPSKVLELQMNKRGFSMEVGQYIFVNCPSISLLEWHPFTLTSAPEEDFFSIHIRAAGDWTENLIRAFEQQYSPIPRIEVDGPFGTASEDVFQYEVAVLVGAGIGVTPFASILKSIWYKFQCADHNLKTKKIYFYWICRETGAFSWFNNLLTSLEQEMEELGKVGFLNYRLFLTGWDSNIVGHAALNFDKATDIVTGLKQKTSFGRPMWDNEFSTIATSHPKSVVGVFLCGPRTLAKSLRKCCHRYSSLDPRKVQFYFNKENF
# Starred values were filed as active, the others as inactive; . = no result given. Rule as the data show it, unless noted: active = inhibition above about 75%; inactive = the rest.
SMILES,PME-1 Maybridge,NOTCH agonist,luminol inh ctr,Nox1 inh
Cc1ccc2oc(=O)n(CCc3noc(-c4ccc(C(F)(F)F)nc4C)n3)c2c1,0,0,-2,-20
Cc1cc(=O)c2c(ccc3c[nH][nH]c32)n1,5,0,-8,27
FC(F)(F)c1cccc(Nc2nnc(-c3cccnc3)s2)c1,1,0,0,-38
CNC(=O)Cc1csc2ccc(Cl)cc12,7,0,-8,-9
CSc1nnc(SCC(=O)N2CCC(C(F)(F)F)CC2)s1,-4,2.7*,3,-36
Cc1cc(S(=O)(=O)NNc2ncnc3c2cnn3C)c(C)cc1Cl,0,1,1,102*
O=C(NNc1cccc(Cl)c1)c1cccnc1Oc1ccccc1,0,0,100*,41
O=C(O)/C(=N/Nc1ccccc1O)c1ccccc1,0,0,-3,83*
CC(=O)c1ccc(NCN2C(=O)/C(=C\N(C)C)NC2=S)cc1,-2,0,10,100*
Cc1ccc2c(c1)CCCN2C(=O)CC(=O)N1CCCc2cc(C)ccc21,8,0,77*,-6
S=c1[nH]nc(CSc2nc(-c3ccccc3)cn2-c2ccccc2)n1-c1ccccc1,3,0,2,-12
COc1ccc(C(=O)NNc2c([N+](=O)[O-])cc(C(F)(F)F)cc2[N+](=O)[O-])cc1,5,1,4,89*
c1cnc2c(c1)nnn2C1CC1,4,-1,0,-18
N#CCC(=O)NNC(=O)c1ccccc1Cl,2,0,0,-50
O=c1[nH][nH]c2cccc(F)c12,-1,-1,11,79*
C=CCn1c(SCC(=O)NNC(=S)NC)nnc1-c1ccccc1,7,0,89*,-11
COCCOc1ccc(N=Cc2ccccc2O)cc1C(=O)O,1,3.1*,-20,11
O=C(NNc1c([N+](=O)[O-])cc(C(F)(F)F)cc1[N+](=O)[O-])c1ccccc1-n1cccc1,-8,-1,-9,102*
O=C1c2ccccc2C(=O)N1CNc1ccc(N2CCOCC2)cc1,5,0,-4,98*
CSC(=CC(=O)c1ccncc1)SC,3,3.5*,-5,-18
S=c1[nH]nc(Cc2n[nH]c(=S)n2-c2ccccc2)n1-c1ccccc1,0,0,95*,-28
S=c1[nH]nc(-c2cccc3ccccc23)n1-c1cccnc1,-1,-1,89*,24
C=CCn1c(SCc2n[nH]c(=S)n2C)nnc1-c1ccccc1,6,-1,82*,4
COC(=O)C1=C(C)Nc2[nH]ncc2C1c1ccccc1 (stereo unspecified),43*,-1,4,-18
C#CCOS(=O)(=O)c1ccc(N2CCCC2=O)cc1,4,0,2,-41
SMILES,PME-1 Maybridge,NOTCH agonist,luminol inh ctr,Nox1 inh
COc1cc2ncnc(NNS(=O)(=O)c3cc(C)c(Cl)cc3C)c2cc1OC,32*,-1,9,101*
Cc1cc(C)cc(NC(=O)Nc2ccc(N3CCCCC3)cc2)c1,10,0,-9,85*
Cc1onc(-c2ccccc2)c1NC(=O)N1CCN(C2c3ccccc3-c3ccccc32)CC1,-7,0,0,0
C=CC(=O)NC(O)C(O)NC(=O)C=C (stereo unspecified),4,0,-5,12
Nn1c(-c2ccc(Cl)cc2)n[nH]c1=S,5,0,99*,20
Cc1nn(-c2ccccc2)c(C)c1C(=O)Oc1ccccc1,0,0,-2,16
O=C1Nc2ccccc2/C1=C\c1c[nH]c2ccccc12,34*,0,-16,9
Cc1nnsc1-c1n[nH]c(=S)n1C1CC1,5,0,99*,12
CSc1nsc(SC)c1C(=O)NC(=O)OCc1ccccc1,0,-1,3,-23
CSC(=CC(=O)c1ccc(Cl)cc1)SC,1,0,-3,4
CCOC(=O)c1c(C)oc(-c2ccc(Cl)cc2)c1S(=O)(=O)NCc1ccccc1,10,-1,-2,20
Cc1sc(-c2ccccc2)nc1CC(=O)NNC(=O)c1cccc(OC(F)(F)F)c1,-5,2.5*,4,-47
Cc1noc(-c2ccccc2)c1NC(=O)Nc1cc(C2CC2)nn1C,1,-1,3,-5
O=C(NNc1ccccn1)Nc1csnc1-c1c(Cl)cccc1Cl,2,0,1,-82
CN(C)c1ccc(/C=C(\C#N)c2ccc([N+](=O)[O-])cc2)cc1[N+](=O)[O-],-1,0,17,-14
CCc1nnc(NS(=O)(=O)c2ccc(OC(F)(F)F)cc2)s1,-2,0,2,-27
CC(=O)c1cc([N+](=O)[O-])c(SCc2ccc(Cl)cc2)s1,32*,0,-5,6
NC(=O)c1cc2c(c([N+](=O)[O-])c1)-c1c(cc(C(N)=O)cc1[N+](=O)[O-])C2=O,38*,0,-2,-28
O=C(CSc1n[nH]c(=O)n1Cc1ccco1)Nc1ccccc1,-3,.,3,-52
CS(=O)(=O)Cc1noc(-c2cc(C(F)(F)F)cc(C(F)(F)F)c2)n1,3,0,-5,22
O=C(NNc1nc(-c2cccs2)ns1)c1cccc(C(F)(F)F)c1,7,1,57,104*
CCOC(=O)C12CCC(C(N)=O)(CC1)CC2,4,0,-5,3
N#C/C(=C\c1ccc(O)cc1)c1ccc([N+](=O)[O-])cc1,4,1,101*,0
O=C(CN1C(=O)c2ccccc2C1=O)NCc1ccc(N2CCOCC2)cc1,4,0,2,-17
O=c1oc2c(o1)=C(c1ccccc1)S(=O)(=O)C=2c1ccccc1,-1,0,5,-37
SMILES,PME-1 Maybridge,NOTCH agonist,luminol inh ctr,Nox1 inh
COC(=O)c1ccc(S(=O)(=O)Nc2ccc(N3CCOCC3)cc2)n1C,1,0,40,91*
CC(=C\c1cccc([N+](=O)[O-])c1)/C(C)=N/O,3,1,-4,-8
CCOC(=O)CSc1nnc(OCC)n1-c1ccccc1,-2,0,1,-36
N#C/C(N)=C(\C#N)N=Cc1ccccc1[N+](=O)[O-],0,0,19,-35
CN1c2ccccc2C(O)=C(C(=O)Nc2ccc(OC(F)(F)F)cc2)S1(=O)=O,-14,0,-3,14
S=C(NNc1nccc(-c2cccnc2)n1)Nc1ccccc1,3,0,2,86*
N/C(=N/OC(=O)Nc1cccc(C(F)(F)F)c1)C1COc2ccccc2O1 (stereo unspecified),0,2.4*,-2,-5
Cc1cc(/C=N\NC(=O)CCc2ccc(O)cc2)c2c(C)ccc(C(C)C)cc1-2,49*,0,-27,-11
Cc1nn(C(=O)c2cc(C)n(-c3ccccc3)n2)c(C)c1Br,41*,-1,-4,-15
CC(=O)C1=CN(c2ccccc2)C=C(C(C)=O)C1c1ccccc1,1,0,1,-64
Cc1cc(C(=O)NNC(=O)CSCc2cccc3ccccc23)no1,4,2.8*,-6,-8
COc1ccc(CNC(=S)NCCCO)cc1,4,-1,98*,-51
Cn1c(-c2cc(C(C)(C)C)nn2Cc2ccc(F)cc2)n[nH]c1=S,7,1,99*,5
COc1ccccc1NNC(=O)c1cc(C(C)(C)C)nn1Cc1ccccc1,7,0,0,91*
O=c1c(=NO)c(=O)c2ccccc12,4,2.3*,-7,0
Cc1cc(C(=O)ONC(=O)Cc2ccccc2)nn1-c1cc(Cl)ccc1Cl,1,0,3,-31
Cc1cc(Br)c(NC(=S)NNc2ccccc2)c(Br)c1,11,0,7,100*

# Source: PubChem
